From the supplement of paper PMC10849652
About 7,900 targets were measured; listed, in parts, are those with a hit and a random draw of the rest. About 0.6% of all pairs of compound and target were hits.

What was measured:
Experiment in all cases: log2 fold change, soluble protein after heating vs DMSO (PISA); higher = thermal stabilisation; K562 cells, 10 uM, 30 min; active = over 0.2 and 3.5 SD of the protein, either way, in both replicates (recomputed)
[1] = compound: CS(=O)(=O)c1ccc(-c2cnc(N)c(C(=O)Nc3ccccc3)n2)cc1
Outline: (§1)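 K562 cells at 2×10^6 cells/mL were treated for 30 min with 10 μM compound, and aliquots were heated for 3 min over 48°C-58°C before pooling. Extraction used PBS with 0.5% NP-40 at 4°C, and soluble protein was the supernatant after 21,000xg for 90 min, measured by TMTpro 16plex LC-MS/MS with channel sums equalised. Thermal stability values, relative to control samples and from duplicates, are log2 fold changes.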

crizotinib = compound: C[C@@H](Oc1cc(-c2cnn(C3CCNCC3)c2)cnc1N)c1c(Cl)ccc(F)c1Cl [crizotinib]
Outline: as §1

[2] = compound: C[C@@H]1COCCN1C2=NC(=NC(=C2)C3(CC3)S(=O)(=O)C)C4=C5C=CNC5=CC=C4
Outline: as §1

[3] = compound: C[C@H](C1=CC=C(C=C1)C(=O)NC2=C3C=CNC3=NC=C2)N
Outline: as §1

duvelisib = compound: C[C@H](Nc1ncnc2nc[nH]c12)c1cc2cccc(Cl)c2c(=O)n1-c1ccccc1 [duvelisib]
Outline: as §1

gandotinib = compound: Cc1cc(Nc2cc(CN3CCOCC3)c3nc(C)c(Cc4ccc(Cl)cc4F)n3n2)n[nH]1 [gandotinib]
Outline: as §1

tozasertib = compound: Cc1cc(Nc2cc(N3CCN(C)CC3)nc(Sc3ccc(NC(=O)C4CC4)cc3)n2)n[nH]1 [tozasertib]
Outline: as §1

[4] = compound: Cc1cc(SCc2sc(-c3ccc(C(F)(F)F)cc3)nc2C)ccc1OCC(=O)O
Outline: as §1

doramapimod = compound: Cc1ccc(-n2nc(C(C)(C)C)cc2NC(=O)Nc2ccc(OCCN3CCOCC3)c3ccccc23)cc1 [doramapimod]
Outline: as §1

ispinesib = compound: Cc1ccc(C(=O)N(CCCN)[C@@H](c2nc3cc(Cl)ccc3c(=O)n2Cc2ccccc2)C(C)C)cc1 [ispinesib]
Outline: as §1

bafetinib = compound: Cc1ccc(NC(=O)c2ccc(CN3CC[C@H](N(C)C)C3)c(C(F)(F)F)c2)cc1Nc1nccc(-c2cncnc2)n1 [bafetinib]
Outline: as §1

[5] = compound: Cc1cccc(CC(=O)N2CCc3c2ccc(-c2cn(C)c4ncnc(N)c24)c3F)n1
Outline: as §1

nilotinib = compound: Cc1cn(-c2cc(NC(=O)c3ccc(C)c(Nc4nccc(-c5cccnc5)n4)c3)cc(C(F)(F)F)c2)cn1 [nilotinib]
Outline: as §1

[6] = compound: Cc1nc(Nc2n[nH]c3c2CN(C(=O)N[C@H](CN(C)C)c2ccccc2)C3(C)C)c2sccc2n1
Outline: as §1

dasatinib = compound: Cc1nc(Nc2ncc(C(=O)Nc3c(C)cccc3Cl)s2)cc(N2CCN(CCO)CC2)n1 [dasatinib]
Outline: as §1

[7] = compound: Cc1ncc(-c2ccnc(Nc3ccc(S(C)(=O)=O)cc3)n2)n1C(C)C
Outline: as §1

[8] = compound: Cn1cc(-c2ccc3c(c2)CCN3C(=O)Cc2cccc(C(F)(F)F)c2)c2c(N)ncnc21
Outline: as §1

[9] = compound: Cn1cc(-c2ccc3nnc(C(F)(F)c4ccc5ncccc5c4)n3n2)cn1
Outline: as §1

tipifarnib = compound: Cn1cncc1[C@@](N)(c1ccc(Cl)cc1)c1ccc2c(c1)c(-c1cccc(Cl)c1)cc(=O)n2C [tipifarnib]
Outline: as §1

mubritinib = compound: FC(F)(F)c1ccc(/C=C/c2nc(COc3ccc(CCCCn4ccnn4)cc3)co2)cc1 [mubritinib]
Outline: as §1

Measured: log2 fold change

SERPINA7 (UniProt P05543)
Sequence of UniProt P05543 (P05543 whole entry, looked up): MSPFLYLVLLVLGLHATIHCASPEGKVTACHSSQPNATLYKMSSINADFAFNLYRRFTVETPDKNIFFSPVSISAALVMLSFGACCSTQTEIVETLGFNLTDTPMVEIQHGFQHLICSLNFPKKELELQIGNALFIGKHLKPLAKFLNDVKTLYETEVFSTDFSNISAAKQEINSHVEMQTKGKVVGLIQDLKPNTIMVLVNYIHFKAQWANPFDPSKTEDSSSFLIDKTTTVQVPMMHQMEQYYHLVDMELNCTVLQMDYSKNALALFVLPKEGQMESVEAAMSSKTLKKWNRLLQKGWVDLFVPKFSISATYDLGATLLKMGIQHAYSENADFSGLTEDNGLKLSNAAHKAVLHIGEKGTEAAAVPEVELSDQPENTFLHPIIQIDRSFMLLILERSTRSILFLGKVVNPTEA
inactive: [1] -0.16 | crizotinib 0.133 | [2] -0.095 | [3] 0.257 | duvelisib -0.201 | gandotinib -0.02 | tozasertib -0.046 | [4] -0.158 | doramapimod 0.217 | ispinesib 0.068 | bafetinib -0.191 | [5] -0.152 | nilotinib 0.05 | [6] 0.115 | dasatinib 0.098 | [7] 0.392 | [8] 0.238 | [9] 0.001 | tipifarnib 0.104 | mubritinib -0.247

SLC12A5 (UniProt Q9H2X9)
Sequence of UniProt Q9H2X9 (Q9H2X9 whole entry, looked up): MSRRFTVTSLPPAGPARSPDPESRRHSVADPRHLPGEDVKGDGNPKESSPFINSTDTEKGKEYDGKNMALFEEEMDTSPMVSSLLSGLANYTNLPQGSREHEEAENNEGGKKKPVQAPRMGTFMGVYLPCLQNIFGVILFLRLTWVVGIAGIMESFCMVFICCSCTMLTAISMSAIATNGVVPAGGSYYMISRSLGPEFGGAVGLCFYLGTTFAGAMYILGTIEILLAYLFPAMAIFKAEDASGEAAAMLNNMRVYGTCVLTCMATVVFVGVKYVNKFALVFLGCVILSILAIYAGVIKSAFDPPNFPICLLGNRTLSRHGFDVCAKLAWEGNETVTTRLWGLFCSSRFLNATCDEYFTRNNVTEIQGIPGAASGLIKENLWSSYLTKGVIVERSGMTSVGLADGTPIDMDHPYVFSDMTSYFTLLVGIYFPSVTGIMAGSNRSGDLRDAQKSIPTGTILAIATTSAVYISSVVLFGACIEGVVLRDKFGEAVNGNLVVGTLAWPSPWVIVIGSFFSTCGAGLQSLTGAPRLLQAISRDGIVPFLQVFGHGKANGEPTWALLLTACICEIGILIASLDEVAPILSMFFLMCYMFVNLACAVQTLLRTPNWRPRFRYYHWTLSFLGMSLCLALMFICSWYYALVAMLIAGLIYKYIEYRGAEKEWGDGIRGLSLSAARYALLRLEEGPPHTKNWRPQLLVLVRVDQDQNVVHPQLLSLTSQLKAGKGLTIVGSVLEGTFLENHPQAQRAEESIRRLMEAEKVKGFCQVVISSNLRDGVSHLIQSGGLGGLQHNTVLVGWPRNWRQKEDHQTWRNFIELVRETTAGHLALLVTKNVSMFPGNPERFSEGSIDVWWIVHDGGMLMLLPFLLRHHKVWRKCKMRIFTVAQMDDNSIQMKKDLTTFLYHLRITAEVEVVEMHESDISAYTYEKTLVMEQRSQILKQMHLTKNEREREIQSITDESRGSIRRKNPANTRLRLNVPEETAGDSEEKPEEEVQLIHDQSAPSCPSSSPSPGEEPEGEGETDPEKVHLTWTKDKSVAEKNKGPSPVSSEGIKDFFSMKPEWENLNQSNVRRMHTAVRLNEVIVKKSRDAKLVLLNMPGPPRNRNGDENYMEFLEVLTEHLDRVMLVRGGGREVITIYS
inactive: [1] 0.089 | crizotinib 0.001 | [2] 0.028 | [3] 0.027 | duvelisib -0.07 | tozasertib -0.039 | [4] 0.083 | doramapimod 0.234 | bafetinib 0.009 | dasatinib -0.034 | [8] 0.002 | tipifarnib 0.117 | mubritinib -0.001

SH2D1B (UniProt O14796)
inactive: [1] -0.031 | [2] 0.075 | [3] -0.201 | duvelisib 0.102 | gandotinib -0.692 | tozasertib -0.479 | [4] -0.08 | doramapimod -0.072 | ispinesib 0.06 | [5] 0.018 | nilotinib -0.421 | [6] -0.319 | [7] 0.005 | [8] -0.358 | [9] -0.069 | tipifarnib 0.045 | mubritinib -0.187
active: crizotinib -0.765 | dasatinib -1.18

RCN3 (UniProt Q96D15)
active: [5] -0.318
inactive: [1] -0.016 | crizotinib -0.028 | [2] -0.02 | [3] -0.041 | duvelisib -0.022 | gandotinib 0.029 | tozasertib -0.087 | [4] -0.058 | doramapimod 0.092 | ispinesib -0.033 | bafetinib -0.015 | nilotinib 0.015 | [6] -0.011 | dasatinib 0.045 | [7] 0.011 | [8] 0.162 | [9] 0.057 | tipifarnib -0.038 | mubritinib -0.056

RBM22 (UniProt Q9NW64)
inactive: [1] -0.045 | crizotinib 0.061 | [2] -0.053 | [3] 0.121 | duvelisib -0.052 | gandotinib -0.04 | tozasertib -0.052 | [4] 0 | doramapimod -0.025 | ispinesib -0.053 | bafetinib -0.085 | [5] 0 | nilotinib -0.019 | [6] -0.051 | dasatinib -0.07 | [7] 0.024 | [8] -0.133 | [9] -0.071 | tipifarnib 0.008 | mubritinib -0.048

SASH1 (UniProt O94885)
inactive: [1] 0.023 | crizotinib -0.122 | [2] -0.077 | [3] -0.024 | duvelisib 0.032 | gandotinib -0.028 | tozasertib 0.088 | [4] 0.198 | doramapimod -0.031 | ispinesib -0.116 | bafetinib -0.052 | [5] -0.006 | nilotinib -0.079 | [6] -0.071 | dasatinib -0.046 | [7] 0.034 | [8] 0.011 | [9] 0.073 | tipifarnib 0.025 | mubritinib 0.032

SCO2 (UniProt O43819)
inactive: [1] 0.062 | crizotinib -0.106 | [2] 0.05 | [3] -0.016 | duvelisib 0.14 | gandotinib 0.026 | tozasertib 0 | [4] 0.061 | doramapimod -0.031 | ispinesib -0.134 | bafetinib -0.058 | [5] -0.014 | dasatinib -0.042 | [8] 0.107 | [9] 0.039 | tipifarnib 0.014 | mubritinib -0.035

RIPK1 (UniProt Q13546)
Sequence of UniProt Q13546 (Q13546 whole entry, looked up): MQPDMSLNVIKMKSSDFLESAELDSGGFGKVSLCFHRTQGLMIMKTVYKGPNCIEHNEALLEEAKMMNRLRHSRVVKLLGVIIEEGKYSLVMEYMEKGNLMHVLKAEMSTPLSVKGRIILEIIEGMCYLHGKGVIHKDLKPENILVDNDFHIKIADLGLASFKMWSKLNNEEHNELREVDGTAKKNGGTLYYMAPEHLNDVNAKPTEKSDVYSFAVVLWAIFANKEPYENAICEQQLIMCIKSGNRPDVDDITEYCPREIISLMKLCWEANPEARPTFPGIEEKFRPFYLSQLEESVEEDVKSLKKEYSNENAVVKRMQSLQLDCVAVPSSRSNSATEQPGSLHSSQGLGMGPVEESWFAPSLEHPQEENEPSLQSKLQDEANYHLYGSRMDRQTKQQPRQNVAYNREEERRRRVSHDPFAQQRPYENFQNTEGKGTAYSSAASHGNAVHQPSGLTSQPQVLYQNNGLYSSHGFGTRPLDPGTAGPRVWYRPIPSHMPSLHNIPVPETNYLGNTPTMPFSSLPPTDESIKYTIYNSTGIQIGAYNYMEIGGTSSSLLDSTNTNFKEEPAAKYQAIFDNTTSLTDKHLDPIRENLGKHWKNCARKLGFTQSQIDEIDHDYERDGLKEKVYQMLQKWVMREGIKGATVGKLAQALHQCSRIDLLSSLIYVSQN
active: tozasertib 1.05 | [5] 1.12 | [7] 1.18 | [8] 1.49
inactive: [1] 0.058 | crizotinib 0.274 | [2] -0.01 | [3] 0.09 | duvelisib -0.1 | gandotinib 0.301 | [4] 0.118 | doramapimod 0.031 | ispinesib -0.155 | bafetinib 0.209 | nilotinib -0.007 | [6] -0.196 | dasatinib 0.197 | [9] -0.052 | tipifarnib -0.121 | mubritinib -0.089

RBBP6 (UniProt Q7Z6E9)
Sequence of UniProt Q7Z6E9 (Q7Z6E9 whole entry, looked up): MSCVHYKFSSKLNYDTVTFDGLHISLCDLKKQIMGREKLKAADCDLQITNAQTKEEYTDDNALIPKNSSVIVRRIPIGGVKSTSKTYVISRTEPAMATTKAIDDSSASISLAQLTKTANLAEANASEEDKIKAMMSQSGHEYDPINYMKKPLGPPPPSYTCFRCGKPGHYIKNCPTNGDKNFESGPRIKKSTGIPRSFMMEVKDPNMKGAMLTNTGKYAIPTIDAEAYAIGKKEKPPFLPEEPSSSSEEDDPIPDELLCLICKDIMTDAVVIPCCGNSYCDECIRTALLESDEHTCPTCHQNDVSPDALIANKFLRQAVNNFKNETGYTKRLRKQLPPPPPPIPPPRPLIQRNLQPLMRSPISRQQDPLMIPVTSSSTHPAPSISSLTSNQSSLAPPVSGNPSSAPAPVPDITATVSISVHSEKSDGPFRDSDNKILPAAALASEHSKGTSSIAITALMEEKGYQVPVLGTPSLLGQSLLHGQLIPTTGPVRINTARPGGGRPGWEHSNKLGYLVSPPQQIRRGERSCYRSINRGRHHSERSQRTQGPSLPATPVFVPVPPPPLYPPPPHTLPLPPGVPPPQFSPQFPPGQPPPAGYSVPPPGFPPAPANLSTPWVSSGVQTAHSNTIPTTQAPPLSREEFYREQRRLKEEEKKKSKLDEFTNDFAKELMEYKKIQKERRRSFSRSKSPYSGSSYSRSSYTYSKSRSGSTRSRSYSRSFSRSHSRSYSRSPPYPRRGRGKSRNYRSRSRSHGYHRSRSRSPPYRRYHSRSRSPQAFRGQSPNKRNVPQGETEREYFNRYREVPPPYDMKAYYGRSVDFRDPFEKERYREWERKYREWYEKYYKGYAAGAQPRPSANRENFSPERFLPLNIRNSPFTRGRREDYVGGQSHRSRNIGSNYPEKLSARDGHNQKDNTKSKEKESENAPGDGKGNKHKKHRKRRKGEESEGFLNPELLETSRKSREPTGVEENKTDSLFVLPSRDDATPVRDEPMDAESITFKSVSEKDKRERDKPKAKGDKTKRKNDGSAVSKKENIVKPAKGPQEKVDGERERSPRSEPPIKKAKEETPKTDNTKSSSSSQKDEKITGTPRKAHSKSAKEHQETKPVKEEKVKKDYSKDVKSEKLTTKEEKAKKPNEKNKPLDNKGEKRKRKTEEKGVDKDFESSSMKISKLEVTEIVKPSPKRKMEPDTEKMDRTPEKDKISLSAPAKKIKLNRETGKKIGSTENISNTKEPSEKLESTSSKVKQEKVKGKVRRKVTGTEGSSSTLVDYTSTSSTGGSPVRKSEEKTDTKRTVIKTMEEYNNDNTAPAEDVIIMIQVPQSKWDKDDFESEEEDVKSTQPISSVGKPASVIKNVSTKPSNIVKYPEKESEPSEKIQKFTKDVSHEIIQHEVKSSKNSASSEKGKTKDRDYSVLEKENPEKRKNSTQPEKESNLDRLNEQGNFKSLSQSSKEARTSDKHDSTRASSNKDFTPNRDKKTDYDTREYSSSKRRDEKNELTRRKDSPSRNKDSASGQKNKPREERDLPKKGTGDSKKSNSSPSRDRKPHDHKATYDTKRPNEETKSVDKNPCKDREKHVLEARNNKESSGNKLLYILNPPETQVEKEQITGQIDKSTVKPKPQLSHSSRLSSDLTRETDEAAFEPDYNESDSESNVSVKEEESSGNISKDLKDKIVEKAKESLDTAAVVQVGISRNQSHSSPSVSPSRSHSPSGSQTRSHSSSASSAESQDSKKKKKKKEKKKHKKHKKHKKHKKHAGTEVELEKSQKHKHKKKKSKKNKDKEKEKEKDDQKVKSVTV
inactive: [1] -0.117 | crizotinib -0.158 | [2] -0.036 | [3] 0.072 | gandotinib -0.066 | tozasertib 0.03 | doramapimod 0.012 | ispinesib 0.168 | bafetinib -0.018 | [5] -0.004 | nilotinib 0 | [6] -0.031 | [7] -0.003 | [8] 0.003 | [9] -0.01 | tipifarnib -0.058 | mubritinib -0.171

SHROOM2 (UniProt Q13796)
inactive: [1] 0.093 | crizotinib 0.005 | [2] 0.013 | [3] -0.099 | duvelisib 0.059 | gandotinib 0.397 | tozasertib -0.195 | [4] -0.233 | doramapimod 0.008 | bafetinib -0.091 | [5] -0.02 | nilotinib 0.082 | [6] 0.011 | dasatinib 0.166 | [7] -0.043 | [8] 0.163 | tipifarnib -0.022 | mubritinib 0.258

RNF167 (UniProt Q9H6Y7)
active: ispinesib -0.668
inactive: [1] 0.087 | crizotinib -0.133 | [2] -0.097 | [3] 0.082 | duvelisib -0.026 | gandotinib -0.045 | tozasertib 0.027 | [4] 0.018 | doramapimod -0.056 | bafetinib -0.049 | [5] -0.012 | nilotinib 0.049 | [6] -0.014 | dasatinib 0.039 | [7] 0.025 | [8] -0.068 | [9] 0.032 | tipifarnib 0.008 | mubritinib 0.001

RRAGB (UniProt Q5VZM2)
inactive: [1] 0.016 | crizotinib -0.131 | [2] 0.01 | [3] -0.123 | duvelisib 0.01 | gandotinib -0.008 | tozasertib -0.007 | [4] -0.011 | doramapimod 0.015 | ispinesib -0.065 | bafetinib -0.079 | [5] -0.045 | nilotinib 0.031 | [6] -0.003 | dasatinib 0.041 | [7] 0.009 | [8] 0.06 | [9] 0.043 | tipifarnib -0.025 | mubritinib 0.037

RPS4X (UniProt P62701)
inactive: [1] -0.027 | crizotinib 0.021 | [2] -0.378 | [3] 0.333 | duvelisib -0.211 | gandotinib 0.264 | tozasertib 0.039 | [4] -0.023 | doramapimod 0.18 | ispinesib -0.141 | bafetinib 0.332 | [5] 0 | nilotinib 0.051 | [6] 0.206 | dasatinib 0.061 | [7] -0.048 | [8] -0.251 | [9] -0.079 | tipifarnib 0.112 | mubritinib -0.105

RIC8A isoform 3 (UniProt Q9NPQ8)
inactive: [1] 0.042 | crizotinib -0.085 | [2] -0.036 | [3] 0.094 | duvelisib 0.036 | gandotinib -0.038 | tozasertib 0.177 | [4] 0.193 | doramapimod 0.094 | ispinesib -0.145 | bafetinib 0.042 | [5] -0.062 | nilotinib -0.041 | [6] -0.043 | dasatinib -0.108 | [7] 0.088 | [8] 0.03 | [9] 0.014 | tipifarnib -0.1 | mubritinib -0.095

RAPGEF4 (UniProt Q8WZA2)
Sequence of UniProt Q8WZA2 (Q8WZA2 whole entry, looked up): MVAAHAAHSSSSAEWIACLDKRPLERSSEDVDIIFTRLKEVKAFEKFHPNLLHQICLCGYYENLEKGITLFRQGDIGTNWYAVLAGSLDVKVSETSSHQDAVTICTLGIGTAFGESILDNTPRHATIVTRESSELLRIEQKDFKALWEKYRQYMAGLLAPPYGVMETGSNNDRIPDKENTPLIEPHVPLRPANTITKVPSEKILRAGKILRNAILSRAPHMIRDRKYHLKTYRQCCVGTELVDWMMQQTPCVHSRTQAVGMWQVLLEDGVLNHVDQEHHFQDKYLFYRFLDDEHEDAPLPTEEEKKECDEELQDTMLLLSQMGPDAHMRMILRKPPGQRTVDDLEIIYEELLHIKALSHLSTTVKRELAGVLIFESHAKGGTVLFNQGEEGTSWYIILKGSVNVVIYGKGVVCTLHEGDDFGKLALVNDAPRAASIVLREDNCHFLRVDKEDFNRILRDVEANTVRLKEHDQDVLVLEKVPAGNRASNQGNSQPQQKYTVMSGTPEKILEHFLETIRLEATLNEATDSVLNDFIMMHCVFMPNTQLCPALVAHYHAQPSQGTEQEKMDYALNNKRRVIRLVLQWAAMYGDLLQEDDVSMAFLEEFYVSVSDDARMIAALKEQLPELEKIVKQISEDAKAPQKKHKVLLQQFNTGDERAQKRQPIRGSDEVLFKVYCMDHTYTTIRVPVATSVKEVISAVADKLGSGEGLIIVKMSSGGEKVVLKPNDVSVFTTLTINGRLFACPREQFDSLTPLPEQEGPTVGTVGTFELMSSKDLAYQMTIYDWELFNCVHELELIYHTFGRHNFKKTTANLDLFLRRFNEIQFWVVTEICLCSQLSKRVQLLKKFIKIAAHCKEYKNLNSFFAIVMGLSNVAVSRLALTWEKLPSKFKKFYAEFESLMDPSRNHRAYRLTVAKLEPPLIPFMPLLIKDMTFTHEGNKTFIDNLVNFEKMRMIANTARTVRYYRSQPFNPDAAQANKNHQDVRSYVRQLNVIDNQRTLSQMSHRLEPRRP
inactive: [1] 0.115 | crizotinib 0.051 | [2] 0.04 | [3] -0.061 | duvelisib 0.07 | tozasertib -0.107 | [4] -0.139 | doramapimod 0.097 | bafetinib -0.075 | dasatinib 0.088 | [8] 0.201 | mubritinib 0.038

RNF185 (UniProt Q96GF1)
inactive: [3] -0.036 | gandotinib 0.104 | tozasertib -0.112 | ispinesib -0.024 | bafetinib 0.189 | [5] -0.037 | nilotinib -0.027 | [6] -0.001 | [7] -0.022 | [8] 0.089 | [9] 0.218 | tipifarnib 0.045 | mubritinib 0.057

RAB3D (UniProt O95716)
inactive: [3] -0.031 | duvelisib -0.106 | gandotinib 0.083 | tozasertib 0.021 | [4] -0.115 | ispinesib 0.2 | bafetinib -0.142 | [5] -0.052 | nilotinib 0.01 | [6] 0.066 | dasatinib 0.221 | [7] -0.116 | [8] 0.075 | [9] -0.201 | tipifarnib 0.065 | mubritinib 0.285
